Consider 64 compounds from publication PMC4336329 (PLoS ONE, 2015).

The structures appear in SMILES notation. In all, about 310,000 compounds went through this assay and about 14,000 (4.5%) showed an effect of 50% or more. Effects have a minus sign here. The sample as a whole holds a higher share of strong results than the screen did.
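Further: peak tail current of the secondary pulse compared with the same well before compound.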

The target in this experiment is human ether-à-go-go-related gene (hERG) potassium channel (human, UniProt Q12809). The experiment is described as follows: primary screen, population patch clamp on CHO cells stably expressing hERG; higher = less effect of the substance.
human ether-à-go-go-related gene (hERG) potassium channel, sequence (Q12809 whole entry, looked up): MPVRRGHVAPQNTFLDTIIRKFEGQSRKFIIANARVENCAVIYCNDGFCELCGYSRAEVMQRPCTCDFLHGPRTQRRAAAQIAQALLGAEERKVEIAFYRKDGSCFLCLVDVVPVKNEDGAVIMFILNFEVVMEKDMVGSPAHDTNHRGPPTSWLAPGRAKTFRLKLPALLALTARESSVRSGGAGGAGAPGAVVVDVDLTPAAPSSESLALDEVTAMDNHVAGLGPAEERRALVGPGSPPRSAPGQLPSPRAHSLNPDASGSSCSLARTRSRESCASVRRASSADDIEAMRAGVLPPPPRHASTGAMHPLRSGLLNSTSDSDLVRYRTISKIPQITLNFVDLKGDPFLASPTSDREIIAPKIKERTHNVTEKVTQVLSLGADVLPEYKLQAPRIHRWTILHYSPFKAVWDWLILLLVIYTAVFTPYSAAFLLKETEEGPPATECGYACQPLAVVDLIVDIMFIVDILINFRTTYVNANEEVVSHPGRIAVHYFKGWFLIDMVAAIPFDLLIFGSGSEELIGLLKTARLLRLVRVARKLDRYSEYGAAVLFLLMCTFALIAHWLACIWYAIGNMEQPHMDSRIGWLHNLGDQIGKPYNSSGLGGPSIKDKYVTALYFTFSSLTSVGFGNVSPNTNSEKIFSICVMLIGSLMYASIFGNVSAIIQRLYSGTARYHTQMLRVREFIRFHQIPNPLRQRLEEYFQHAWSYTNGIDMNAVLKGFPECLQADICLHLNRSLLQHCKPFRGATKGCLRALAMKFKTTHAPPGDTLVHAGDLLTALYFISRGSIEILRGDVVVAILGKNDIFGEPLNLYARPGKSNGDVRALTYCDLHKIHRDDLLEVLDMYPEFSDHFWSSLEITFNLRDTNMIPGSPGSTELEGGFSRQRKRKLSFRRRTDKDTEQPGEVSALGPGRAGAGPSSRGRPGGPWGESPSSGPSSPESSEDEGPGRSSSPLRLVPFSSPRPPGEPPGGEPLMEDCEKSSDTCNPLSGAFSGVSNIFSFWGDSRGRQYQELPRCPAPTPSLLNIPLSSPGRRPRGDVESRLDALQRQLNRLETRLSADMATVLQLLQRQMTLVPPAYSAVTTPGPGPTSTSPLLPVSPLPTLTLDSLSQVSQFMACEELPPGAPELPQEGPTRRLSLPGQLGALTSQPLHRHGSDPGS
As to `CCN(C(=O)C1=COCCO1)c1nc2c(C)cccc2s1`, the “hERG current change (%, negative = inhibition) at 10uM” value is recorded as -17.2%.
In the case of `Cc1c(C(=O)N2CCC3(CC2)OCCO3)sc2ncnc(N3CCN(c4ccccn4)CC3)c12` it was -44.2%.
`CC[C@]1(c2ccccc2)C(=O)N(C(=O)OC)N1C(=O)OC`: the “hERG current change (%, negative = inhibition) at 10uM” value amounted to 25.2%.
As for `Cc1ccccc1Oc1cc(-n2ncc(Cl)c(Cl)c2=O)ncn1`, the “hERG current change (%, negative = inhibition) at 10uM” value came to 6.67%.
For `COC(=O)c1ccc(C(=O)OC)c(NC(=O)/C=C/C(=O)O)c1`, the “hERG current change (%, negative = inhibition) at 10uM” value is 5.06%.
Consider `COc1ccc(OC)c(NC(=O)C(=O)NNC(=O)c2cccs2)c1`, for which the “hERG current change (%, negative = inhibition) at 10uM” value stood at 10.9%.
Consider `O=C(N1CCN(c2ccc(F)cc2)CC1)C12CC3CC(CC(C3)C1)C2`, for which the “hERG current change (%, negative = inhibition) at 10uM” value is on record as 5.05%.
Take `O=C(NC(=S)Nc1ccccc1N1CCCC1)c1cccs1`: the “hERG current change (%, negative = inhibition) at 10uM” value came to 7.27%.
Take `CNC(=O)[C@@]1(Cc2ccccc2)C=C[C@@H](C)N1C(C)=O`: the “hERG current change (%, negative = inhibition) at 10uM” value is on record as 5.07%.
In the case of `O=C(N/N=C/c1ccco1)c1ccccc1OCc1ccc(Br)cc1`, the “hERG current change (%, negative = inhibition) at 10uM” value amounted to -8.69%.
With `CCN(C(=O)COC(=O)CCS(=O)(=O)c1ccc(C)cc1)C1CCS(=O)(=O)C1` (stereo not shown), the “hERG current change (%, negative = inhibition) at 10uM” value is 12.9%.
With `CCCOc1ccc(N2C(=O)CC(N3CCN(c4nc5ccccc5s4)CC3)C2=O)cc1` (stereo not shown), the “hERG current change (%, negative = inhibition) at 10uM” value is listed as 8.46%.
As for `CCn1c(SCC(=O)NC2CCS(=O)(=O)C2)nnc1-c1ccccc1` (stereo not shown), the “hERG current change (%, negative = inhibition) at 10uM” value is 5.49%.
`CC1CCc2c(sc(NC(=O)COC(=O)c3ccccc3NCc3ccco3)c2C#N)C1` (stereo not shown): the “hERG current change (%, negative = inhibition) at 10uM” value was 7.34%.
Regarding `Cc1ccc(N/N=C(\C#N)C(=N)N2CCCCCC2)cc1`, the “hERG current change (%, negative = inhibition) at 10uM” value was 12.7%.
On to `Cn1ccnc1SCC(=O)n1c2c(c3ccccc31)CCCC2`, for which the “hERG current change (%, negative = inhibition) at 10uM” value was -4.61%.
With `CC(C)C[C@@H](C(=O)NC1CC1)N1C(=O)N2CCc3c([nH]c4ccccc34)[C@@]2(C)C1=O`, the “hERG current change (%, negative = inhibition) at 10uM” value is -15%.
As for `COc1ccc(C2(O)CCN(Cc3nnnn3Cc3ccc(C)cc3)CC2)cc1`, the “hERG current change (%, negative = inhibition) at 10uM” value was -21.4%.
For the compound `COc1ccc(C(=O)OCC(=O)Nc2c(C)n(C)n(-c3ccccc3)c2=O)cc1OC`, the “hERG current change (%, negative = inhibition) at 10uM” value was 16.5%.
On to `Cc1ccc(S(=O)(=O)Nc2c(C)n(C)n(-c3ccccc3)c2=O)c(C)c1`, for which the “hERG current change (%, negative = inhibition) at 10uM” value is recorded as 9.47%.
As to `COc1cccc(CNCCc2c[nH]c3ccccc23)c1OC.Cl`, the “hERG current change (%, negative = inhibition) at 10uM” value was -11.1%.
For the compound `CS(=O)(=O)Nc1ccc(C(=O)N2CCN(c3ccccc3F)CC2)cc1`, the “hERG current change (%, negative = inhibition) at 10uM” value is -68.1%.
With `COc1ccc(-n2c(SCC(=O)Nc3ccccc3)nnc2-c2ccoc2C)cc1`, the “hERG current change (%, negative = inhibition) at 10uM” value is -71.8%.
For the compound `CCOC(=O)c1cnc2ccc(Cl)cc2c1NCCN(C)C`, the “hERG current change (%, negative = inhibition) at 10uM” value is -22.8%.
`COC(=O)COc1ccc(/C=C2\SC(=O)N(CC(=O)Nc3ccccc3F)C2=O)cc1`: the “hERG current change (%, negative = inhibition) at 10uM” value is 14%.
Consider `O=C(NC(=S)Nc1ccc(S(=O)(=O)N2CCCCCC2)cc1)c1cccs1`, for which the “hERG current change (%, negative = inhibition) at 10uM” value was -5.3%.
In the case of `CC[C@H](C)Cc1cn([C@@H](CCCN=C(NC(=O)OC(C)(C)C)NC(=O)OC(C)(C)C)C(=O)NCCCCCCCCCCC(=O)N2CCN(C(=O)OC(C)(C)C)CC2)nn1` it was 4.2%; in that of `Cc1ccccc1C(=O)N1N=C(c2cccc(NS(C)(=O)=O)c2)CC1c1cccs1` (stereo not shown), -6.36%; in that of `O=C(NCC(=O)N1CCN(C(=O)c2ccccc2)CC1)c1ccccc1`, 5.05%.
With `CSCC(NS(=O)(=O)c1ccc(C)cc1)C(=O)O` (stereo not shown), the “hERG current change (%, negative = inhibition) at 10uM” value is 8.98%.
For `COCC(C)OC(=O)c1c(N)n(Cc2ccco2)c2nc3ccccc3nc12` (stereo not shown), the “hERG current change (%, negative = inhibition) at 10uM” value is reported as -55.7%.
`Cc1cc(Nc2ccc3c(c2)OCCO3)n2nc(C)nc2n1`: the “hERG current change (%, negative = inhibition) at 10uM” value was determined as -9.32%.
On to `CCN1CCCC1CNC(=O)C(=O)NCCc1ccc(OC)c(OC)c1` (stereo not shown), for which the “hERG current change (%, negative = inhibition) at 10uM” value was -1.49%.
Take `Cc1ccc(-c2nnn(CC(=O)N(Cc3ccc(F)cc3)C(C(=O)NC3CCCC3)c3ccncc3)n2)o1` (stereo not shown): the “hERG current change (%, negative = inhibition) at 10uM” value stood at -12.4%.
In the case of `COC(=O)c1cc(S(=O)(=O)NCC2CCN(Cc3ccc(C)cc3)CC2)cn1C`, the “hERG current change (%, negative = inhibition) at 10uM” value is recorded as -52%.
With `CCn1c(=O)n(CC(=O)NCc2ccccc2OC)c(=O)c2ccccc21`, the “hERG current change (%, negative = inhibition) at 10uM” value was 8.2%.
In the case of `CCOC(=O)c1cnc(-n2nc(C)cc2C)nc1NCc1ccccc1` it was -34.7%.
In the case of `CC(C)CN1C2CCCC1CC(NC(=O)c1ccc([N+](=O)[O-])cc1)C2` (stereo not shown) it was -78.3%.
As for `O=C(CN1CCN(Cc2ccc(Cl)cc2)C1=O)NCc1cccs1`, the “hERG current change (%, negative = inhibition) at 10uM” value was -57.6%.
For the compound `O=C(COc1ccc(S(=O)(=O)N2CCCCC2)cc1)N1CCN(Cc2ccccc2)CC1`, the “hERG current change (%, negative = inhibition) at 10uM” value is given as -32.5%.
On to `Cn1c(=O)c2c(ncn2CCOc2ccc(F)cc2)n(C)c1=O`, for which the “hERG current change (%, negative = inhibition) at 10uM” value is given as 12.3%.
On to `COC(=O)C1CN(C(=O)COc2cc(C)c(Cl)c(C)c2)c2ccccc2O1` (stereo not shown), for which the “hERG current change (%, negative = inhibition) at 10uM” value is reported as 18.9%.
In the case of `COc1ccc(C(=O)NCCCCc2ccccc2)cc1` it was -4.68%; in that of `Cn1c(=O)c(=O)n(C)c2cc(N3CCCCC3)c(NS(=O)(=O)c3ccc([N+](=O)[O-])cc3)cc21`, -50.6%.
As to `Cl.NC(=O)c1c(NC(=O)c2ccccc2)sc2c1CCN(Cc1ccccc1)C2`, the “hERG current change (%, negative = inhibition) at 10uM” value is 7.85%.
Regarding `COc1ccc(-c2[nH]ncc2CN2CCC(N3CCSCC3)CC2)c(F)c1`, the “hERG current change (%, negative = inhibition) at 10uM” value was found to be 1.98%.
On to `O=C(CN1CCCCC1)NNc1nc(-c2ccccc2)c2cc(Br)ccc2n1`, for which the “hERG current change (%, negative = inhibition) at 10uM” value was -55.4%.
In the case of `CCOC(=O)c1cn(CC)c2ccc(S(=O)(=O)N3CC(C)CC(C)C3)cc2c1=O` (stereo not shown), the “hERG current change (%, negative = inhibition) at 10uM” value is -21.7%.
With `O=C(CSc1nc(=O)n(CCCN2CCOCC2)c2c1CCCC2)Nc1ccc(Cl)cc1`, the “hERG current change (%, negative = inhibition) at 10uM” value is recorded as -77.7%.
In the case of `Clc1ccc(-c2ccnc(Oc3ccc4ccccc4c3)n2)cc1` it was 7.34%.
In the case of `COc1ccc(N2CC(C(=O)N3CCC(c4nc5ccccc5[nH]4)CC3)CC2=O)cc1` (stereo not shown) it was -19.3%; in that of `CCc1ccc(OCCOCC(O)CN2CCN(Cc3ccc(Cl)cc3)CC2)cc1.Cl` (stereo not shown), -73.5%; in that of `Cc1ccc(S(=O)(=O)NCCC(=O)OCc2ccc([N+](=O)[O-])cc2)cc1C`, -42.3%.
For the compound `CCOc1ccc(-n2c(COc3ccccc3)nnc2SCC(N)=O)cc1`, the “hERG current change (%, negative = inhibition) at 10uM” value is reported as -13.8%.
As for `Cc1ccc(S(=O)(=O)N2CCCCC2)cc1NC(=O)CSc1ncn[nH]1`, the “hERG current change (%, negative = inhibition) at 10uM” value amounted to 12%.
In the case of `O=C(O)c1ccc2c(c1)C(=O)N(c1cccc(S(=O)(=O)Nc3cccc(C(F)(F)F)c3)c1)C2=O`, the “hERG current change (%, negative = inhibition) at 10uM” value worked out at 21.1%.
With `CCOc1ccc(C(=O)N2CCn3c2nc2ccccc23)cc1`, the “hERG current change (%, negative = inhibition) at 10uM” value is -5.37%.
Take `CCOC(=O)CN1C(=O)N[C@@H](c2cccc(C(F)(F)F)c2)C(C(C)=O)=C1C`: the “hERG current change (%, negative = inhibition) at 10uM” value is 11.8%.
For the compound `CC(C)(O)c1ccc2c(c1)CCC1C(C)(C(=O)O)CCCC21C` (stereo not shown), the “hERG current change (%, negative = inhibition) at 10uM” value is given as 4.17%.
`CC(N)Cc1ccccc1Sc1ccc(O)cc1.O=C(O)C(=O)O` (stereo not shown): the “hERG current change (%, negative = inhibition) at 10uM” value was -35.5%.
In the case of `COc1cccc(CC2(CO)CCCN(Cc3cc(F)ccc3-n3cccn3)C2)c1` (stereo not shown) it was -77.3%; in that of `COCCNC(=O)COc1ccc(Br)cc1Cl`, 10.4%; in that of `O=C(Nc1ccccn1)c1ccc2c(c1)OCCO2`, 11.5%.
Consider `Cc1ccc(-n2cc(CN3CCN(Cc4nccn4C)CC3)c(-c3cccc(C)c3)n2)cc1`, for which the “hERG current change (%, negative = inhibition) at 10uM” value is listed as -62.7%.
